Results from the supplement of paper PMC6555819.

The sequences below were run on VDR:RXRa (NR concentration 270 nM, RXRa partner concentration 90 nM) (assay: PBM binding z-score (relative to random genomic background probes); higher = stronger binding; sequences stand for … in GC…GCGATTGACAGCGTAGAATGAAGG).
Description: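 Protein-binding microarray (Agilent 4x180K custom design, double-stranded 60-nt probes: 5' GC cap, 34-nt variable region, 24-nt constant primer region; full probe sequence given). Purified or IVT nuclear receptor:RXRα heterodimers (3:1 NR:RXRα, mostly 270:90 nM) or homodimers were incubated for 1 h in PBS with 2% milk and no ligand, then detected with Alexa488 antibodies. Fluorescence from o1-orientation probes (~5 replicates averaged) was converted to z-scores against 500 random hg19 background probes. Variable regions are seed direct-repeat (DR0–DR5) sites, all their single-nucleotide variants and half-site ablations.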
ATATGTAGGTTATCGGGTGATTCAGTTTGCGCAT showed a PBM binding z-score of 1.77.
Work on TCATATAGGTAAATGCTGGGTGAAAGTCCGATCT yielded a PBM binding z-score of 0.641.
For TCTTGTAGGTCAACAGGAGGTTAAGAAAGATCGA, the PBM binding z-score was 3.79.
For CCAGACAGGTGAAAGGTAACTCAGTCTGGTACGC, the PBM binding z-score was 0.989.
Work on CCTCGGAGGACAGAAGGACAGAGCTGTCCGCTTT yielded a PBM binding z-score of -0.413.
Work on CCTAGCAGGCCAATCTGGCTCACTCAAGGCTTGA yielded a PBM binding z-score of -0.563.
Sequence ACAGACAGCTGAGTGAAGGTAACTCAGCTGGACG has a PBM binding z-score of -0.322.
CGAACTAGGTCCAGGACAGTGAATCTCCGCACGC gave a PBM binding z-score of -0.573.
With ATCGAAAGGTCGAGATGAGTATAGAGAAAGGGAA the PBM binding z-score was 2.4.
TCATATAGGTAACTGCTAGGTGAAAGTCCGATCT gave a PBM binding z-score of 0.632.
AGAGTGAGGTTATACGTAGATCAGGGAAGAAAGT was tested, and the PBM binding z-score was 1.6.
GTTATTAGTTGAAAGGGCAACCGAATGATTCTCG was tested, and the PBM binding z-score was 1.24.
CGTCCAAGGTCAGCATGTCAGTGAAAGCGACGTG was tested, and the PBM binding z-score was 2.49.
For TCATATAGATAAAGGTGAAAGTCGAACGATATGA, the PBM binding z-score was 0.945.
With GTACCAAGGTGAATAGGTCGTAGATGAGTAGGCG the PBM binding z-score was 0.667.
With CCTTACGGGTCACTCCAGGTTATAGCTTCGGAGT the PBM binding z-score was 3.95.
AGAATGAGGTGAAGATCAGGGAAACAGAATACAT gave a PBM binding z-score of 0.178.
With GATACAGGGACAAGGCCAGAGTACGCGTATTGAT the PBM binding z-score was -0.523.
CGTCAAACTTCAAGGTAACGTAACAGAAAGCAGC was tested, and the PBM binding z-score was 0.0642.
GCTGCTAGGTAAACTGATGGTCAGCTAAAGCTCG gave a PBM binding z-score of -0.576.
In the case of TTAATGAGGTTAAAGATCAGGGAACGTGGCGTCG, the PBM binding z-score is reported as 2.4.
GCTCGGAGGACAAGGTTAGAGCTTTGTCCGTAGA showed a PBM binding z-score of -0.341.
Work on AGAATGAGGTTATTAAGATCATGGAATTGCGGTC yielded a PBM binding z-score of 3.3.
For CGAACTAGGTCATTGACAGGACAGTGACTAGTAA, the PBM binding z-score was 2.42.
For GCGACTGGGGCATAGCAGGTTACCATAAGGTTGG, the PBM binding z-score was -0.336.
TGAATGAGGTTATAAGATCAGAGAACGTTGCAAA showed a PBM binding z-score of 0.965.
In the case of GCATATAGGTAATACAAGGTGAAAGACCGATTGT, the PBM binding z-score is reported as 0.319.
Work on AGAACGGGGGCACGCTGAGTTGATAGCAGAGTAG yielded a PBM binding z-score of 4.23.
CCGAGTAGGTTATGGGGCATTCACGCAACGGTGA gave a PBM binding z-score of -0.0125.
CAAACTAGGTCTCCGGAAGGTCAAAGTCCGCATG gave a PBM binding z-score of 3.06.
Sequence TCGAGTAGGTTACCAACGGGGCATTCAGCTTTCT has a PBM binding z-score of 0.126.
CAAACTAGGTCAAGAGGTCCAAGTCCGCTTCCCG was tested, and the PBM binding z-score was 4.71.
CCTAGCAGGCCAGGGACACTCAAGCATTTCGCTT gave a PBM binding z-score of -0.417.
ATCGAATGGTCGACGAGGTGAGTATACACCGTTT showed a PBM binding z-score of 0.0601.
With GATGCTAGGTCAACTGATGGTCAGCTAAAGCTCG the PBM binding z-score was 1.69.
TATACAGGGTCAAATGCCAGAGTACGAATGTCGA was tested, and the PBM binding z-score was 4.82.
With GCTATTAGTTGAAAGGGCGACCGAATGATTCTCG the PBM binding z-score was -0.17.
Work on GCTTACGGGTCAAAGGTTTTAGCATGAATAGAAT yielded a PBM binding z-score of 4.08.
With TCTAGTTGGTCACGGAGGTCACGCACGACGGGTA the PBM binding z-score was 5.99.
In the case of TCGACTAGGTTAGTCGGGGCATTCAGCCAACATA, the PBM binding z-score is reported as 1.81.
